The source of these data is PubChem BioAssay (Tox21).

The structures appear in SMILES notation. A number with no mark means an inactive call. Results filed as inconclusive are left out. Activity calls are given as the source filed them. Unless noted, the call rests on the fitted dose curve.

A short description of test [1]: Nuclear factor erythroid 2-related factor 2/antioxidant responsive element (Nrf2/ARE) small molecule agonists: qHTS cell viability counter screen in human keratinocytes (AID 1919968; active means well fitted curve in the direction sought with a large enough effect in the repeat runs; an effect the other way counts as inactive or inconclusive; further: nearly all actives have a fitted effect of over 55% in size). In a few lines: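 Cytotoxicity was multiplexed with the Nrf2/ARE luciferase assay in the same wells. Stably transfected HaCaT keratinocytes were treated with test compounds for 23 h at 37 C. Cell viability was then measured by CellTiter-Fluor fluorescence.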

Test [2] has as its target KiSS-1 receptor (Homo sapiens) (UniProt Q969F8). Kind of test: Human kisspeptin (KISS1R) small molecule agonists, calcium flux assay in KISS1R-HEK293 cells (AID 1920064; active means well fitted curve in the direction sought with a large enough effect in the repeat runs; an effect the other way counts as inactive or inconclusive). A digest of the protocol: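 Agonist activity is monitored as intracellular calcium rise in engineered HEK293 cells carrying human KISS1R. Cells are dye-loaded for 1 h at 37 C before compound addition, and fluorescence is recorded for 3 min.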
Background: A change in cytosolic calcium serves as a functional read-out for many receptors and channels.

Test [3] can be described thus: G protein-coupled receptor (GPCR) small molecule agonists, calcium flux assay: HEK293 wild type cell line counter screen (AID 1920065). A digest of the protocol: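 Seed cells, incubate 18 h (37 C, 5% CO2); add calcium dye, 1 h at 37 C; pin-transfer compounds, ATP control or DMSO; read fluorescence 480/540 nm each second for 3 min.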
The nature of test [4]: p53 small molecule agonists, cell-based qHTS assay with rat liver microsomes: qHTS cell viability counter screen (AID 1963580). Further: nearly all actives have a fitted effect of over 45% in size. In a few lines:
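Counter screen for cytotoxicity under metabolic activation: rat liver microsomes and NADPH, 0.5 mg/mL final each, added with compounds to p53RE-bla HCT-116 cells; 16 h at 37 C, then ATP luminescence read.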
Background: qHTS replaces the single test concentration by a dilution series.

The target in test [5] is 5-hydroxytryptamine receptor 2A (Homo sapiens) (UniProt P28223). The test can be described thus: 5-hydroxytryptamine receptor 2A (HTR2A) small molecule antagonists, cell-based qHTS assay (AID 1963586). Further: nearly all actives have a fitted effect of over 45% in size. In a few lines:
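CHO cells stably expressing human HTR2A were plated for 18 h at 37 C, then loaded with calcium dye for 1 h. Compounds were preincubated 5 min at room temperature before DOI (4 nM solution) was added. Kinetic fluorescence was read for 3 min.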

Test [6] addresses Muscarinic acetylcholine receptor M1 (Homo sapiens) (UniProt P11229). Kind of test: Cholinergic receptor muscarinic 1 (CHRM1) small molecule antagonists, cell-based qHTS assay (AID 1963588). Further: nearly all actives have a fitted effect of over 40% in size. Further: potency means the concentration at half of the fitted maximal effect. In a few lines:
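Compounds were tested at 15 concentrations in three independent runs. Dye-loaded CHRM1-CHO cells were exposed 5 min at room temperature before stimulation by acetylcholine added at 50nM. Intracellular calcium was read kinetically on FDSS for 3 min.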

Test [7] shares this target. Kind of test: Cholinergic receptor muscarinic 1 (CHRM1) small molecule agonists, cell-based qHTS assay (AID 1963589). Further: nearly all actives have a fitted effect of over 35% in size. In a few lines:
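Cells were plated and incubated 18 h at 37 C/5% CO2, loaded with calcium dye for 1 h at 37 C, then treated with compounds in DMSO. Fluorescence was recorded kinetically at 1 sec intervals.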

Test [8] in a line: cAMP Responsive Elements (CRE) small molecule antagonists, cell-based qHTS assay (AID 1963591; active means well fitted inhibition curve with a large enough effect in the signal ratio in the repeat runs, not every such curve was filed as active; the % refers to the signal ratio). In a few lines:
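Cells (CRE-bla HEK 293T, DMEM with 10% dialyzed FBS and 25 mM HEPES) are seeded and incubated 18 h. Compounds are added with NKH477 agonist at 0.25 uM final for 3 h, then FRET substrate for 2 h.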

Test [9] concerns the target Beta-2 adrenergic receptor (Homo sapiens) (UniProt P07550). Kind of test: Adrenergic beta2 receptor (ADRB2) small molecule antagonists, cell-based qHTS assay (AID 1963592). Further: series mostly up to about 92 µM; nearly all actives have a fitted effect of over 50% in size. In a few lines: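 Assay format: CHO-ADRB2 cells, 18-20hr seeding at 37C/5% CO2, then compound plus 1nM isoproterenol agonist mix for 0.5hr RT. Homogeneous time-resolved fluorescence cAMP detection after 1hr, expressed as 665/615 nm ratio.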

Test [10] deals with D(2) dopamine receptor (Homo sapiens) (UniProt P14416). Kind of test: Dopamine D2 receptor (DRD2) small molecule agonists, cell-based qHTS assay (AID 1963594). Further: nearly all actives have a fitted effect of over 35% in size. In a few lines:
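HEK293 cells stably expressing DRD2 were cultured 24 h at 37 C, then given Ro20-1724 (0.1 mM final) and compounds for 10 min at room temperature. NKH477 (200nM) was then added for 30 min. cAMP was read by HTRF.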

The nature of test [11]: p53 small molecule agonists, cell-based qHTS assay with human liver microsomes (AID 1963577).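 Further: p53 response element beta-lactamase reporter cells with liver microsomes plus NADPH.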 In a few lines:
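Metabolically competent format: test substances, human liver microsomes and NADPH (both 0.5 mg/mL final) incubated with p53RE-bla cells 16 h at 37 C. Beta-lactamase reporter signal then quantified by fluorescence.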

Test [12] can be described thus: p53 small molecule agonists, cell-based qHTS assay with rat liver microsomes (AID 1963578). In a few lines: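 Each plate received p53RE-bla cells, then compound, then rat liver microsomes and NADPH (both 0.5 mg/mL final). Plates were held 16 h at 37 C, and beta-lactamase activity was detected with LiveBLAzer over 2 h.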
Test [13] can be described thus: p53 small molecule agonists, cell-based qHTS assay with human liver microsomes: qHTS cell viability counter screen (AID 1963579). Further: nearly all actives have a fitted effect of over 45% in size. A digest of the protocol: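 Tox21 library compounds, delivered from DMSO stocks, were tested on p53RE-bla cells together with 0.5 mg/mL human liver microsomes and 0.5 mg/mL NADPH (final) over 16 h at 37 C; CellTiter-Glo luminescence served as the cytotoxicity measure.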

Test [14] in a line: p53 small molecule agonists, cell-based qHTS assay: qHTS cell viability counter screen (AID 1963581). Further: nearly all actives have a fitted effect of over 45% in size. In a few lines:
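Viability was counter-screened in parallel with the p53 agonist reporter by measuring intracellular ATP luminescence in the same HCT-116 p53RE-bla wells after 16 h compound treatment at 37 C.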

A short description of test [15]: cAMP Responsive Elements (CRE) small molecule agonists, cell-based qHTS assay (AID 1963590). A digest of the protocol:
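Cells carrying a CRE-driven beta-lactamase reporter (HEK 293T) are seeded, incubated overnight (18 h), and treated with test compounds for 3 h at 37 C; reporter activity is then detected with a FRET substrate after 2 h at room temperature.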

Test [16] concerns the target D(2) dopamine receptor (Homo sapiens) (UniProt P14416). The test can be described thus: Dopamine D2 receptor (DRD2) small molecule antagonists, cell-based qHTS assay (AID 1963595; active means well fitted inhibition curve with a large enough effect in the signal ratio in the repeat runs, with a control signal flat; the % refers to the signal ratio). A digest of the protocol:
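HTRF cAMP read-out at 665 and 620 nm emission (340 nm excitation). Antagonist mode: compounds were tested against 12 nM quinpirole in DRD2-HEK293 cells, with 200 nM NKH477 raising cAMP and 0.1 mM Ro20-1724 blocking its breakdown.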

Test [17] can be described thus: p53 small molecule agonists, cell-based qHTS assay (AID 1963582; active means well fitted activation curve with a large enough effect in the signal ratio in the repeat runs, not every such curve was filed as active; the % refers to the signal ratio). In a few lines:
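Cells carrying a p53-responsive bla reporter are treated with test compounds for 16 h at 37 C; beta-lactamase activity is then detected with LiveBLAzer B/G FRET substrate after 2 h at room temperature.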

Test [18] has as its target 5-hydroxytryptamine receptor 2A (Homo sapiens) (UniProt P28223). Kind of test: 5-hydroxytryptamine receptor 2A (HTR2A) small molecule agonists, cell-based qHTS assay (AID 1963587). Further: nearly all actives have a fitted effect of over 30% in size. A digest of the protocol:
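HTR2A-CHO cells, plated 18 h at 37 C/5% CO2, dye-loaded 1 h at 37 C; compounds in DMSO added by pin tool (agonist mode). Intracellular calcium flux read as kinetic fluorescence on FDSS over 2 min at 1 s intervals.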

Test [19] in a line: Nuclear factor erythroid 2-related factor 2/antioxidant responsive element (Nrf2/ARE) small molecule agonists: luciferase reporter gene qHTS assay in human keratinocytes (AID 1919969). Further: nearly all actives have a fitted effect of over 35% in size.
Test [20] deals with Gonadotropin-releasing hormone receptor (Homo sapiens) (UniProt P30968). Kind of test: Human gonadotropin-releasing hormone receptor (GnRHR) small molecule agonists, calcium flux assay in GnRHR-HEK293 cells (AID 1920063). Further: nearly all actives have a fitted effect of over 35% in size. In a few lines: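 Agonist activity was measured as intracellular calcium flux in HEK293 cells engineered to stably express human GnRHR. After dye loading for 1 hour at 37 C, compounds in DMSO were added and fluorescence was followed for 3 minutes.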
On the % scale 0 is the no-effect control and ±100 the full control effect.

Chain of Muscarinic acetylcholine receptor M1 (Homo sapiens) (P11229 whole entry, looked up): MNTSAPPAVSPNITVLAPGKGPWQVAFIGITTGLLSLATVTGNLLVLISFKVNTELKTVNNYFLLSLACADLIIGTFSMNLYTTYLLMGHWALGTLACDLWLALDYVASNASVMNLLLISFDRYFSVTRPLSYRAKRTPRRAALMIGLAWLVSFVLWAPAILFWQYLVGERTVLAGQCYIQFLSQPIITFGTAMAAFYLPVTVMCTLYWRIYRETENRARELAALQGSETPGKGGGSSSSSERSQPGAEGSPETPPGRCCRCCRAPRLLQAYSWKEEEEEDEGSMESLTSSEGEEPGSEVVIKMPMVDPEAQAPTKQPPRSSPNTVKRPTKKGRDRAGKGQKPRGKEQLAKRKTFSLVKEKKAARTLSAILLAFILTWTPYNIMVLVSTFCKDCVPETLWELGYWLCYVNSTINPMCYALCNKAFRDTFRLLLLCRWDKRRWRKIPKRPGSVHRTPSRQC
Chain of 5-hydroxytryptamine receptor 2A (Homo sapiens) (P28223 whole entry, looked up): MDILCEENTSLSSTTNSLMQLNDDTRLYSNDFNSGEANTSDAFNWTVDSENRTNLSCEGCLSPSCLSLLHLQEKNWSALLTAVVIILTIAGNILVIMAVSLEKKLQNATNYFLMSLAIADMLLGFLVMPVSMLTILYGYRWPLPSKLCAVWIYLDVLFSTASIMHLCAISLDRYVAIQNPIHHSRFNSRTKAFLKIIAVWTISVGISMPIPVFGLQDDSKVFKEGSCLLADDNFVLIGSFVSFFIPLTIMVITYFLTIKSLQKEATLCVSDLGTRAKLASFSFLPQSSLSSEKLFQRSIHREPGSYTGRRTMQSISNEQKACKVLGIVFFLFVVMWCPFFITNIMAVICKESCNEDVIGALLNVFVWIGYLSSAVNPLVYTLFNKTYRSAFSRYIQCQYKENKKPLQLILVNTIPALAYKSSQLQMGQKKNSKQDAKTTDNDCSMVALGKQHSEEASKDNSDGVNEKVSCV
Chain of Gonadotropin-releasing hormone receptor (Homo sapiens) (P30968 whole entry, looked up): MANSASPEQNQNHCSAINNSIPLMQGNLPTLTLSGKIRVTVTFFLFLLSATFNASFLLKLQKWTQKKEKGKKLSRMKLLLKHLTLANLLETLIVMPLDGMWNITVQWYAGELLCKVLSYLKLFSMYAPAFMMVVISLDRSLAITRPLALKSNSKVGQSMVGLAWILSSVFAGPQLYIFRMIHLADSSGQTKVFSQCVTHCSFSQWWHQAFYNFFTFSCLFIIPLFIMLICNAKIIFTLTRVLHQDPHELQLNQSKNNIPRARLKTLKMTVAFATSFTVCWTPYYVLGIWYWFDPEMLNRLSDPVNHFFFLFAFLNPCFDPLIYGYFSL
Chain of KiSS-1 receptor (Homo sapiens) (Q969F8 whole entry, looked up): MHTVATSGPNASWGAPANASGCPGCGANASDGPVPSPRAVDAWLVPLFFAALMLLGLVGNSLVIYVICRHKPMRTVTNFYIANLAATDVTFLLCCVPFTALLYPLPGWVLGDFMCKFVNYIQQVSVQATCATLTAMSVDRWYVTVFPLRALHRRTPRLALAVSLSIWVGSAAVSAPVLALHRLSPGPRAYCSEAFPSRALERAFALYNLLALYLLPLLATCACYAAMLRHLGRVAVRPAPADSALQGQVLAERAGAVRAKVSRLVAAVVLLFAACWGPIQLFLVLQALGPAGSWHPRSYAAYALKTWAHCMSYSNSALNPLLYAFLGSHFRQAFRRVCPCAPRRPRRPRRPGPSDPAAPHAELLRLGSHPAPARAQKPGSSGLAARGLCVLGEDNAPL
Chain of Beta-2 adrenergic receptor (Homo sapiens) (P07550 whole entry, looked up): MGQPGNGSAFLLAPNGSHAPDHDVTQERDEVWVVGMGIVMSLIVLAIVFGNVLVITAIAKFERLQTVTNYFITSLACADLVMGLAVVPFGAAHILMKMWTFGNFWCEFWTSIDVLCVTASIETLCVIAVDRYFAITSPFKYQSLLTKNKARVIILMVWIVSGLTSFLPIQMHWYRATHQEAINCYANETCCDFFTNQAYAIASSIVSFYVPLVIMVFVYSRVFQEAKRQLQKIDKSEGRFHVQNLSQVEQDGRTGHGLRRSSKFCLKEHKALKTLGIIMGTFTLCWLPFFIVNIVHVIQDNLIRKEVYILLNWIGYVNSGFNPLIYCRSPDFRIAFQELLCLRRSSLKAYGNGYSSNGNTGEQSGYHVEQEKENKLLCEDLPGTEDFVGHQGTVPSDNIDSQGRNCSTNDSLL
Chain of D(2) dopamine receptor (Homo sapiens) (P14416 whole entry, looked up): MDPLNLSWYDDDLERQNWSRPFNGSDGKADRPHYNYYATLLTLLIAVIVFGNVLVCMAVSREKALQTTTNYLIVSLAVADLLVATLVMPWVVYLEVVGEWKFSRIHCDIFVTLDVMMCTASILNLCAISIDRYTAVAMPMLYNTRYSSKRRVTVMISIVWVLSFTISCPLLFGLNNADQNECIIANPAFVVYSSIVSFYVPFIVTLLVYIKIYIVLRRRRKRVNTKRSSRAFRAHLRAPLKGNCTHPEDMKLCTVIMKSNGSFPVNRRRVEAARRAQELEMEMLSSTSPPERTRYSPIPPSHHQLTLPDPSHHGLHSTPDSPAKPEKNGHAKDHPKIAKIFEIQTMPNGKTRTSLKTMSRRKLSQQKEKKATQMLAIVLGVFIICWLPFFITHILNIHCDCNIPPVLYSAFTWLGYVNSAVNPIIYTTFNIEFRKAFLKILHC

On to `N[C@@H](CCC(=O)N[C@@H](CS)C(=O)NCC(=O)O)C(=O)O`, for which the results for the activity change, negative = cytotoxicity in [1] and in test [4] were 3.9% [at 19 µM] and 0.778% [at 13.5 µM], respectively. The activation in test [2] is 0.132% [at 15.8 µM]; in [3], -1.3% [at 11.8 µM]; in [7], -0.288% [at 15.8 µM]; in test [10], -7.59% [at 19 µM]. In addition, the activity, negative = inhibition is -1.78% [at 12.7 µM] in test [5] and 11.9% [at 12.6 µM] in test [6]. Also, the activity change, negative = inhibition was -10.5% [at 18.9 µM] in [8] and -5.33% [at 19 µM] in test [9].
Regarding `O=[N+]([O-])c1ccc2ncccc2c1`, the Potency entry in test [1], in test [2], in [3], in [11], in test [12] and in [13] was “inactive” throughout. For the same molecule, the Potency entry in [4], in test [14], in test [5], in test [6], in test [7] and in test [15] was “inactive” each time. Besides, the Potency entry in test [9], in test [10] and in test [16] was “inactive” in each case.
Take `CCCCCCOc1ccccc1C(N)=O`: the Potency entry in test [1], in test [3], in [11], in test [12], in test [13] and in test [4] was “inactive” in each case. Further, the Potency entry in test [5], in test [6], in [7], in [8], in test [9] and in test [10] was “inactive” in each case. Further, the Potency result in test [16] was “inactive”.
For `CC(C)OC(=O)OCOP(=O)(CO[C@H](C)Cn1cnc2c(N)ncnc21)OCOC(=O)OC(C)C`, the Potency result in test [1], in test [2], in test [3], in test [11], in test [12] and in [13] was “inactive” each time. For the same molecule, the Potency entry in test [4], in [14], in test [17], in test [5], in test [18] and in [6] was “inactive” each time. Besides, the Potency result in test [7], in test [15], in test [8], in test [10] and in test [16] was “inactive” throughout.
Take `CC(CN)CC(C)(C)CCN` (stereo unspecified): the Potency entry in test [19], in test [20], in test [2], in test [3], in [11] and in [12] was “inactive” throughout. The Potency entry in [13], in [4], in [14], in test [17], in [5] and in test [18] was “inactive” in each case. For the same molecule, the Potency result in [15], in test [8], in [9], in test [10] and in test [16] was “inactive” throughout. Further, the Potency in test [6] is 10.8 µM (active).
Consider `COc1ccc(-c2ccc3cc(C(=O)O)ccc3c2)cc1C12CC3CC(CC(C3)C1)C2`, for which the Potency entry in [19], in test [20], in test [2], in test [3], in test [11] and in [12] was “inactive” throughout. The Potency result in test [13], in [4], in test [14], in test [17], in test [5] and in test [18] was “inactive” each time. The Potency result in test [6], in test [15], in [8], in test [9], in test [10] and in [16] was “inactive” in each case.
Turning to `CCC(=O)OCCc1ccccc1`, the Potency entry in [19], in [20], in [2], in test [3], in test [11] and in test [12] was “inactive” throughout. For the same molecule, the Potency entry in test [13], in test [4], in test [14], in test [17], in test [5] and in test [18] was “inactive” throughout. Also, the Potency result in test [6], in [7], in [15], in test [9] and in [16] was “inactive” throughout.
As to `C1=CC2C3C=CC(C3)C2C1` (stereo unspecified), the Potency entry in [1], in test [3], in test [12], in test [17], in [6] and in [15] was “inactive” each time. The Potency result in test [8] and in test [9] was “inactive” throughout.
